Screens as filed in PubChem.
TEAD-YAP inh: TEAD-YAP interaction inhibition | inhibition, % at 9.12 µM | HEK-TIYL cells, TEAD-Gal4/YAP UAS-luciferase luminescence | 640,000 tested, 1.4% active; in the data active means inhibition above about 32%;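 further: 0% = median of test compound wells and 100% = reference inhibitor wells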
FBW7 act: activators of human E3 ligase FBW7; Q969H0; AlphaScreen FBW7–phospho-cyclin E peptide binding, activator screen; normalized activity (activation), % at 26.1 µM; 650,000 tested, 0.13% active; in the data active means normalized activity above about 1.9%;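 further: purified mutant Fbw7 with reduced substrate affinity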
MITF inh: inhibitors of human MITF. O75030. AlphaScreen MITF homodimerization, bead proximity signal. inhibition, % at 2.6 µM. 650,000 tested, 0.91% active. AID 1259374; in the data active means inhibition above about 50%;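 further: 0% = vehicle wells with protein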
GPR151 activ: activates the human receptor GPR151. Q8TDV0. 650,000 tested, 1% active. activation, % at 11.2 µM. PathHunter beta-arrestin GPR151 cells, luminescence. AID 1508602; in the data active means activation above about 4.9%;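 further: 0% = median of compound wells and 100% = cells with positive control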
Target sequence (Q8TDV0 whole entry, looked up): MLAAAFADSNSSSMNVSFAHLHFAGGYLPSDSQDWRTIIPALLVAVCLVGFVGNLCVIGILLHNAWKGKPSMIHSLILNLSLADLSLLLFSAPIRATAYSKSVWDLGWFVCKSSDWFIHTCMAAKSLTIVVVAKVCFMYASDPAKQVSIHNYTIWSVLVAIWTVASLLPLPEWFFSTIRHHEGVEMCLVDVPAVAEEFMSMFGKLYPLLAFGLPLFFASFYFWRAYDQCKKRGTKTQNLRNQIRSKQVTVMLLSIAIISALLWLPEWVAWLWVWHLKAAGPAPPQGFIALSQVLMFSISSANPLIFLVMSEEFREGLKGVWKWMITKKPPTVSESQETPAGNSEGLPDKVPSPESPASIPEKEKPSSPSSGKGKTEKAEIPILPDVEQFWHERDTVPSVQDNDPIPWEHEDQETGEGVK
Starred values were filed as active, the others as inactive; ! = not confirmed by another sample. This is a sample that favours compounds with a hit; in the whole collection about 3.5% have one here.

SMILES | TEAD-YAP inh | FBW7 act | MITF inh | GPR151 activ
OCCN(CCO)CC(O)COc1ccc(C23CC4CC(CC(C4)C2)C3)cc1 (stereo not given) | 55.9* | 0.0 | 4.0 | -0.4
CCOc1ccc(C(Nc2cc(C)ccn2)c2ccc3cccnc3c2O)cc1C (stereo not given) | 85.6* | -0.3 | 8.4 | 0.3
OCCC1CCCCN1c1ccnc2c(-c3ccccc3)cnn12 (stereo not given) | 88.5* | -0.3 | 8.7 | 0.1
Nc1cccc(-c2ccc(C(=O)NCCc3ccc(O)cc3)s2)c1 | -39.2 | 0.0 | 21.1 | -2.2
Cn1c(Nc2nc(Nc3ccc4c(c3)OCO4)c3[nH]cnc3n2)nc2ccccc21 | -7.7 | 14.1* | -0.5 | 1.1
CS(=O)(=O)C1=NSC2=NC(=O)/C(=C\c3ccc(Br)o3)C(=N)N21 | 11.9 | -1.9 | 74.3* | -0.5
CCCCC(=O)NC(c1ccc2c(c1)OCO2)c1cc(Cl)c2cccnc2c1O (stereo not given) | 2.6 | -0.2 | 11.7 | -1.9
COc1ccc(-c2nsc3c(N4CCN(C)CC4)ncnc23)cc1 | 37.8* | 0.0 | -8.5 | 0.1
CC(C)Oc1ccc2ccccc2c1/C=C/[N+](=O)[O-] | 35.6* | -0.1 | -9.1 | 0.0
Cc1cc(N2C(=O)CSC23C(=O)Nc2ccccc23)ccc1Br (stereo not given) | 1.7 | -0.6 | 7.0 | 0.1
CC(C)N(CCNc1nc(-c2ccc(C(=O)NC3CC3)cc2)nc2c1ncn2-c1ccccc1)C(C)C | 9.8 | 0.2 | 9.6 | 1.4
Nc1nc(NCc2cccc(C(F)(F)F)c2)cc(-c2csc3ccccc23)n1 | 52.9* | 0.1 | 8.9 | -1.1
Cc1ccnc(NC(=S)NC(=O)c2ccccc2)c1 | 33.8* | 0.1 | -3.4 | 0.6
O=[N+]([O-])c1nn(-c2ccc(Cl)cc2)n(O)c1=Nc1ccc(Cl)cc1 | 7.1 | -0.3 | 26.4 | -2.0
Cc1ccc(NC(=O)CSc2nnc(-c3cccnc3)s2)cc1 | -3.5 | 0.0 | 7.7 | 1.9
CC(=O)NCC1CCCN(c2nc3nonc3nc2N2CCCCCC2)C1 (stereo not given) | 4.6 | 0.0 | -8.9 | -1.0
O=[N+]([O-])c1ccccc1CN1CCN(c2ncccn2)CC1 | 2.8 | 0.0 | 24.8 | 1.0
C=CCNS(=O)(=O)c1cc(C(=O)Nc2ccc(Oc3ccccc3)cc2)ccc1F | 66.5* | 0.3 | 18.5 | -0.2
Cc1ccccc1NC(=O)Cn1cc2c(n1)CCCCC2 | -12.5 | 0.1 | -10.8 | -1.2
CN(CC(=O)NC1CCCC1)S(=O)(=O)c1ccccc1 | 7.5 | -0.2 | -0.1 | -0.3
Cc1nn2c(-c3ccccc3)csc2nc1=O | 10.1 | -0.2 | -7.2 | 2.0
COCCn1c(C)cc(C(=O)COC(=O)c2ccccc2Br)c1C | 82.0* | -0.1 | 6.9 | -6.3
Cc1ccccc1NC(=O)C1(N(CC(C)C)C(=O)Cn2nnnc2N)CCCCC1 | -5.5 | -0.1 | 9.0 | 0.8
COc1ccc(CN2CCN(Cc3cc(OC)ccc3O)CC2)cc1 | -1.4 | 0.1 | 83.0* | 0.1
CSc1nnc(NC(=O)c2ccc(C(C)(C)C)cc2)s1 | 32.3* | 0.0 | -2.3 | -1.6
SMILES | TEAD-YAP inh | FBW7 act | MITF inh | GPR151 activ
Cc1ccnc(NC(c2ccc(C(C)(C)C)cc2)c2ccc3cccnc3c2O)c1 (stereo not given) | 18.7 | -0.1 | -8.8 | -0.1
Cc1cc(C)c2cc(C)c3nn(CCN(C)C)c(=O)n3c2c1 | 41.2* | 0.8 | 19.9 | -0.2
COc1ccccc1C(=O)Nc1nc2ccc3sc(C)nc3c2s1 | 52.4* | 0.0 | -19.1 | -1.7
COc1ccc(CCNc2cc(-c3csc4ccccc34)nc(N)n2)cc1 | 56.7* | 0.6 | 7.5 | 1.9
CC(=O)Oc1ccc(C(=O)Nc2cccc(C(=O)NC(C)(C)C)c2)cc1 | 11.7 | -0.1 | -0.6 | 1.6
CCOc1ccc(/C=N/NC(=O)c2cccc(I)c2)cc1 | -19.2 | 0.0 | -7.8 | 3.2
Cc1cccc(NC(=O)Cc2nn(C)c(=O)c3ccccc23)c1 | 45.5* | -0.4 | 7.2 | 0.6
Cc1ccc(NS(=O)(=O)c2ccc3[nH]cc(C(=O)O)c(=O)c3c2)cc1C | 16.3 | 0.0 | 2.6 | -0.4
CC(C)(C)OC(=O)CN(c1ccc([N+](=O)[O-])cc1)S(=O)(=O)c1ccccc1 | 3.0 | -0.1 | 13.3 | 0.8
COc1cncc(-c2cnc3c(Nc4cc(OC)c(OC)c(OC)c4)nccn23)c1 | 57.2* | 0.1 | 28.1 | 1.0
COc1cc(Nc2ncc(C)c(NCCc3ccc(O)cc3)n2)cc(OC)c1OC | 3.5 | -0.2 | 7.7 | 3.5
CCOC(=O)CS(=O)(=O)c1ccc(C(=O)N2CCN(c3cccc(C)c3)C(C)C2)cc1[N+](=O)[O-] (stereo not given) | 52.2* | -0.2 | -6.5 | -0.1
Cc1ccc(Cl)cc1N1CCN(c2c(-c3ccc4c(c3)OCC(=O)N4)c(=O)c2=O)CC1 | 61.1* | 0.1 | -6.1 | 4.2
CC(C)S(=O)(=O)C1=NSC2=NC(=O)/C(=C\c3ccc(Br)o3)C(=N)N21 | 8.3 | -1.1 | 84.2* | -0.1
COc1ccc(C2/C(=C(\O)c3ccc(C)cc3)C(=O)C(=O)N2c2nc3ccccc3s2)c(OC)c1 (stereo not given) | 40.9* | -0.2 | -10.3 | -1.4
c1ccc(-c2ccc(OCCCCN3CCNCC3)cc2)cc1 | -10.2 | -0.5 | 36.8 | 2.5
CNC(=O)CCCc1nnc2n(CCC(C)C)c(=O)c3sccc3n12 | 2.6 | 0.2 | 12.7 | -1.8
CC[n+]1c(/C=C/c2ccc(N(C)C)cc2)sc2ccccc21 | 53.8* | 0.3 | 18.9 | -0.4
Nc1sc2ccccc2[n+]1CC(=O)c1ccccc1 | 74.7* | 2.4* | 24.6 | -8.7
CC(=O)Nc1cccc(-c2cnc(NCCCc3ccccc3)c3nccn23)c1 | 93.2* | -0.1 | -2.2 | -1.0
C=C(C)CN1C(=O)NC(CC)(C2CCN(Cc3coc4ccc(C)cc4c3=O)CC2)C1=O (stereo not given) | 2.4 | -0.1 | -4.0 | 0.8
COc1cccc(C2=NN3C(C2)c2cccc(OC)c2OC3c2ccc(SC)cc2)c1 (stereo not given) | 46.5* | -0.2 | -5.0 | -1.3
Cc1cc(NCc2ccccc2)nc(Nc2ccc(-n3ccnc3)cc2)n1 | 35.5* | -0.1 | -1.9 | 1.2
O=C1c2cccc3cccc(c23)C(=O)N1CCCN(C(=O)c1ccc([N+](=O)[O-])cc1)c1ccc(Oc2ccccc2)cc1 | 4.9 | 0.0 | 5.7 | -0.2
Cc1ccc(C2=NS(=O)(=O)N(C)C(C(=O)N(C)C3CCCCC3)=C2)cc1 | -0.1 | -0.2 | 5.9 | -2.0
SMILES | TEAD-YAP inh | FBW7 act | MITF inh | GPR151 activ
O=C1CCCN1CCn1cnc2c(Nc3ccc(N4CCOCC4)cc3)nc(N3CCN(c4ccccn4)CC3)nc21 | 14.0 | -0.2 | 6.0 | 0.5
O=C(C1CC1)N1CCc2ccc(NS(=O)(=O)c3ccc4c(c3)OCCO4)cc21 | 48.1* | 0.3 | 14.7 | 1.7
Cc1ccc(/C=C/C(=O)c2ccc(O)cc2)cc1 | 46.6* | -0.1 | -1.0 | -2.3
COc1ccc(C)cc1NC(=O)c1cc(S(=O)(=O)NC2CCCCC2C)ccc1F (stereo not given) | 7.1 | -0.1 | 5.2 | 0.0
CCCCOc1ccc(CO)cc1OC | -4.7 | 2.1* | 0.6 | 1.4
CCOC(=O)C(CC)/C(C)=N\NC(=O)c1ccccc1[N+](=O)[O-] (stereo not given) | 1.7 | 0.8 | 8.7 | 0.4
c1ccc(-c2nc(NC3CCCCC3)c3ccccc3n2)cc1 | 7.7 | 0.0 | 9.2 | 0.9
Cc1cc(Br)ccc1N1C(=O)/C(=C/c2ccc(Cl)cc2)C=C1c1ccccc1 | -3.1 | 1.9* | 13.3 | 0.0
O=c1cc(-c2ccccc2O)oc2cc(O)ccc12 | 23.4 | 0.1 | -1.9 | -2.3
CCCCCc1ccc(C(=O)CCC(=O)OCC(=O)N2CC(=O)Nc3ccccc32)cc1 | -3.5 | -0.1 | 7.6 | 1.7
Fc1ccccc1-c1cnn2c(NCCc3ccccn3)ccnc12 | 72.5* | -0.4 | -13.7 | -2.6
